Data on 88 compounds can be found in PubChem BioAssay AID1259415 (National Center for Advancing Translational Sciences (NCATS), 2018).

Each structure is given as a SMILES string. About 18,000 (4.4%) of roughly 410,000 compounds were called active. Another 7% or so got no clear call; they are omitted. For the sample, actives were picked, then their nearest neighbours and some compounds at random. Unmarked numbers belong to inactive results. Cut-off read from the data, not from the text of the source: active = activity change below about -60%; inconclusive = no clear call, values can overlap the other calls; inactive = above about -39%.
% is set by controls: 0 for no effect and ±100 for the full control effect.

This test is described as follows: qHTS Assay for inhibitors of the human cytomegalovirus (HCMV). Particulars: HFF cells, HCMV-luciferase reporter, 72 h; at 57.5 µM; stronger effect = lower value. The text has this: NCGC Assay Overview: Infection with human cytomegalovirus (HCMV) continues to pose significant threats for pregnant women and immunocompromised hosts. HCMV causes serious morbidity and mortality in transplant recipients, and congenital HCMV is the leading infectious cause of mental retardation and deafness in children. In the 1990s, the annual costs associated with the disease burden of congenital CMV were estimated at around $2 billion. A HCMV vaccine is not available yet and HCMV therapies result in intolerable side effects and emergence of drug resistant viruses. […] Towards this goal we have developed and characterized a luciferase HCMV reporter that was initially used in 96 well plates and then optimized to 1536-well plates for utilization in screening of the MLSMR collection, the NGCG diversity collection and the NCGC Pharmaceutical Collection of approved and investigational drugs.
NCGC Assay Protocol Summary:
This is a cell-based assay for HCMV inhibition in HFFs cells. The screening used 2 compound doses and the HCMV-luciferase at MOI of 1 PFU/cell. Cells were treated and infected with HCMV. At 72 h post infection cell lysates were collected and luciferase activity was determined using the Glomax-Multi + Detection System (Promega, Madison, WI). Data were normalized to the controls for basal activity (buffer only) and known HCMV inhibitors Salinmoycin.
1536-well assay protocol for the assay:
(1) Add 3 ul CMV/HFF cell culture. 1000 cells/well in DMEM nirmal media.
(2) Incubate 16 hr at 37C.
(3) Add 23 nl control compound, 10uM of Salinomycin.
(4) Add 23 nl compounds in DMSO solution.
(5) Add 3 ul CMV suspension. Final 1 puf/ul, Virus stock 2000pfu/ul
(6) Incubate 72 hrs at 37C.
(7) Add 4 ul OneGlo Luc Reagent.
(8) Incubate 5 min at room temperature.
A general note: In qHTS, concentration-response curves come from the screen itself.
Take `Cc1ccc(-c2csc(NC3OC(=O)c4ccccc43)n2)cc1` (stereo not drawn): the activity change, negative = inhibition was 0% (active).

Take `Cc1sc2ncn(CC(=O)N3CCN(c4ccc(F)cc4)CC3)c(=O)c2c1S(=O)(=O)N1CCN(c2ncccn2)CC1`: the activity change, negative = inhibition is -4.66%.

As to `O=C(NCCc1ccccc1)c1ccc2c(c1)N(Cc1ccccc1)C(=O)c1ccccc1S2(=O)=O`, the activity change, negative = inhibition is 3.01%. For `CCCCNS(=O)(=O)CCNCc1ccccc1OC`, the activity change, negative = inhibition is -20.1%.

Turning to `O=C(CCSCc1cccc(F)c1)NCc1ccccc1`, the activity change, negative = inhibition is -2.8%. The result for `O=C(NCc1ccccc1)c1ccc(S(=O)(=O)Nc2cccc(C(F)(F)F)c2)cc1` reads -62% (active); that for `COc1ccc(-c2csc(Nc3ccc(O)cc3)n2)cc1`, -72.3% (active).

`CCc1ccc(C(=O)C(C)OC(=O)CN2C(=O)NC3(CCCC3)C2=O)cc1` (stereo not drawn): the activity change, negative = inhibition is -31.9%. As to `CC1CCN(C(=O)c2ccc3c(c2)NC(=O)CN3)CC1`, the activity change, negative = inhibition was -12.7%. Consider `O=C(NCCc1csc(-c2ccc(C(F)(F)F)cc2)n1)C(=O)Nc1ccc(F)c(Cl)c1`, for which the activity change, negative = inhibition was -16.3%.

Take `O=C(CN1C(=O)CCn2nc(-c3ccccc3)cc21)NCc1ccccc1`: the activity change, negative = inhibition was 6.04%. Consider `O=C(COc1ccccc1)NCc1ccc2c(c1)CCN2C(=O)c1ccc(F)cc1`, for which the activity change, negative = inhibition is -6.87%.

On to `Cc1[nH]c2ccccc2c1C(=O)COC(=O)c1c(-c2ccccc2)noc1C`, for which the activity change, negative = inhibition was -67.3% (active). In the case of `COc1ccc(C(CNC(=O)c2cc(S(=O)(=O)Nc3cccc(C)c3)ccc2C)N2CCCC2)cc1` (stereo not drawn), the activity change, negative = inhibition was -30.6%. The result for `Cc1nc(NC(=O)CN(C)S(=O)(=O)c2ccc(Cl)cc2)sc1C` reads 12.3%; that for `Cc1ccc(N2CC(c3nnc(Cc4ccccc4Cl)o3)CC2=O)cc1` (stereo not drawn), -8.78%; that for `Nc1[nH]c(=S)nc2nc(-c3ccccc3)c(-c3ccccc3)nc12`, -3.08%.

As for `CCc1c(Nc2ccccc2C)nc(N)[nH]c1=O`, the activity change, negative = inhibition was 90.6%.

Turning to `CCn1c(CNC(=O)c2ccccc2)nnc1SCC(=O)N1CCN(c2ccccc2)CC1`, the activity change, negative = inhibition was -25.6%.

Turning to `CC1CCCCC1NC(=O)/C(C#N)=C/C=C/c1ccccc1[N+](=O)[O-]` (stereo not drawn), the activity change, negative = inhibition was -109% (active). The result for `CC1CCCC(NC(=O)COC(=O)[C@@H]2CC(O)CN2S(=O)(=O)c2ccc3c(c2)OCCO3)C1C` (stereo partly drawn) reads 10.5%; that for `CCC(=O)N1CCc2cc(S(=O)(=O)NC(Cc3ccccc3)C(=O)NCc3ccccc3)ccc21` (stereo not drawn), -22.7%; that for `Cc1ccc(NC(=O)c2cn3c4c(ccc(Cl)c4c2=O)OC(C)C3)cc1C` (stereo not drawn), 0.532%. The result for `O=C(OCC(O)C(O)COC(=O)c1ccccc1)c1ccccc1` (stereo not drawn) reads 4.04%; that for `Cc1cccc(C(CC(=O)NCC2(c3ccccc3)CCCC2)c2ccccc2)c1O` (stereo not drawn), -38.6%. Next, `ClC1(Cl)CC1CSc1ncn[nH]1` (stereo not drawn): 62.8%; `COc1ccc(Cc2nnc(N/N=C/c3ccccc3O)[nH]c2=O)cc1OC`: -97.9% (active); `C=CCSc1nnc2c(n1)-c1cccc3cccc-2c13`: 41.1%. `O=C(CSc1nc2ccccc2o1)N1CCN(c2ccccc2)CC1`: the activity change, negative = inhibition is -78.3% (active). The result for `Cc1cc2c(cc3c(SCc4nc(-c5ccccc5)oc4C)nnc(C)n32)o1` reads -3.85%; that for `COC(=O)c1ccccc1NC(=O)c1cc(-c2ccccc2O)no1`, -14.2%. The result for `Cc1nn(CC(=O)O)c(=O)c2cc3cc(F)ccc3n12` reads 31%. With `O=C(Cn1nnc(-c2ccccc2)n1)NC(=O)NC1CCCC1`, the activity change, negative = inhibition is 11.9%. Next, `CCN(CC)S(=O)(=O)c1ccc(NC(=O)c2cccnc2Cl)c(NC(=O)c2cccnc2Cl)c1`: -100% (active); `O=C(CC1Oc2ccc(Cl)cc2NC1=O)NCc1ccccc1` (stereo not drawn): -7.24%; `O=C(COc1ccc(Cl)cc1)Nc1ccccc1OCc1cc(=O)n2ccccc2n1`: 47.7%. For the compound `CN(C)CCCNC(=S)N1CCN(c2nc(-c3ccccc3)cs2)CC1`, the activity change, negative = inhibition is -3.01%.

For `COc1ccc(CCNC(=O)c2ccc(CS(=O)(=O)c3ccc(Br)cc3)o2)cc1OC`, the activity change, negative = inhibition is -92.4% (active).

Regarding `Cc1cc(C)c(S(=O)(=O)NN=C2c3ccccc3[C@H]3Cc4csc[n+]4[C@@H]23)c(C)c1`, the activity change, negative = inhibition was -27.2%. The result for `COc1cc(NS(=O)(=O)c2cccs2)cc(OC)c1` reads 16.4%; that for `Cc1nnc(NCc2ccccc2)c2c1nnn2Cc1ccc(F)cc1`, -5.95%. The result for `CCOc1ccc(-c2nnc3ccc(SC)nn23)cc1` reads -19.6%. As for `Cc1ccc(F)cc1NC(=O)CCSc1nc(-c2ccco2)cc(C(F)(F)F)n1`, the activity change, negative = inhibition is -17%. Next, `CCCCC(O)(CCCC)C(=O)NN(C(=O)CCl)c1ccccc1`: -94.6% (active); `Cc1cccc(N(CC(O)CN(C)C)S(=O)(=O)c2ccccc2)c1` (stereo not drawn): -26.4%; `Cc1cccc(N2CCN(C(=O)Cn3ncc4c5ccccc5n(C)c4c3=O)CC2C)c1` (stereo not drawn): 17.6%. The result for `Cc1cccc(C(=O)Nc2ccc(-c3nc4ccccc4s3)c(C)c2)c1` reads 55.1%. The result for `NC(=O)C1CCN(C(=O)c2cccc(NC(=O)c3nsc4ccccc34)c2)CC1` reads 40.7%; that for `Cc1nn(-c2ccccc2)c(Cl)c1/C=N/NC(=O)c1nn(C)cc1[N+](=O)[O-]`, -99% (active).

For the compound `CC(=O)c1ccc(NC(=O)CSc2nc(-c3ccccc3F)nc3c2c(=O)n(C)c(=O)n3C)cc1`, the activity change, negative = inhibition is 0.932%. On to `COc1ccc(-c2cn3c(C)c(C(=O)Nc4cc(C)cc(C)c4)sc3n2)cc1`, for which the activity change, negative = inhibition was 27.8%.

On to `CC(C)OCCCNc1ncnc2c1[nH]c1ccc(F)cc12`, for which the activity change, negative = inhibition was -79% (active). Next, `C[C@H]1Cn2cnc(C(=O)N[C@H](C)c3ccccc3)c2C(=O)N1`: -3.07%; `CCCNC(=O)c1nnc2n1CCN(C(=O)c1ccccc1OC)C2`: -9.02%. The result for `COc1ccc(Cn2c(=O)c3oc4ccccc4c3n(CC(=O)Nc3ccc(F)cc3F)c2=O)cc1` reads 6.84%; that for `Cc1ccc(S(=O)(=O)NNC(=O)/C=C/c2cccc(F)c2)cc1`, -26.4%; that for `O=C(Cn1c(=O)nc(-c2ccccc2)c2cc(Cl)ccc21)NCc1ccc(Cl)cc1`, 4.55%. Next, `COc1cccc(NC(=O)COC(=O)c2ccc3ccccc3n2)c1`: 78.4%.

For `CC1(C(=O)NNC(=S)NCC2CCCO2)CC1(Cl)Cl` (stereo not drawn), the activity change, negative = inhibition is -5.76%.

As to `Cc1oc2c(c1C(=O)Nc1ccc(F)c(F)c1)C1=NCCN1C=N2`, the activity change, negative = inhibition was -2.2%. Take `CCOC(=O)c1c(NC(C)=O)c2c3c(sc2n1Cc1c(C)cc(C)cc1C)CCCC3`: the activity change, negative = inhibition was -73.8% (active).

On to `O=C(Cn1c(=O)n(-c2ccc(F)cc2)c(=O)c2sccc21)Nc1cccc(C(F)(F)F)c1`, for which the activity change, negative = inhibition was -5.68%.

In the case of `Cc1cc(Br)ccc1NC(=O)Cn1cnc2sc(C)c(S(=O)(=O)N3CCN(C)CC3)c2c1=O`, the activity change, negative = inhibition is 0.161%. Next, `COc1ccc2nc3n(c(=O)c2c1)-c1ccc(Cl)cc1C(=O)NC3Cc1ccccc1` (stereo not drawn): -25.7%; `Cc1cccc(-c2nc(SCC(=O)Nc3cc(C)on3)c3c(=O)n(C)c(=O)n(C)c3n2)c1`: -3.8%; `CCOC(=O)C1(Cc2cccc(OC)c2)CCN(C(C)COC)CC1` (stereo not drawn): -7.28%. The result for `COc1ccc(OCC(=O)Nc2ccc(NC(=O)c3ccco3)c(C)c2)cc1` reads -98.9% (active); that for `O=S(=O)(NCC(c1ccccc1)N1CCc2ccccc21)c1ccccc1` (stereo not drawn), 1.26%; that for `Cc1ccc(-n2ncc3c(NCCCn4ccnc4)ncnc32)cc1Cl`, 7.64%. For `O=C1CC(Sc2ncn[nH]2)C(=O)N1c1ccccc1` (stereo not drawn), the activity change, negative = inhibition was -11.2%. Next, `CN1CCN(C(=O)CCc2ncc(C(F)(F)F)cc2Cl)CC1`: -28.5%; `Cc1scc(C(=O)NNC(=S)NCC(C)C)c1C`: -1.28%.

For `COC(=O)C[C@@H]1C=C[C@@H](NC(=O)c2cccnc2)[C@@H](CO)O1`, the activity change, negative = inhibition is -9.71%. With `COc1ccc(CCNC(=O)CCCn2c(=O)c3ccccc3n(Cc3ccc(C)cc3)c2=O)cc1OC`, the activity change, negative = inhibition was 8.21%. For the compound `CCC(C)N(C(=O)COC(=O)C1C(C(=O)OC)=C(C)NC(C)=C1C(=O)OC)C1CCS(=O)(=O)C1` (stereo not drawn), the activity change, negative = inhibition is -15.8%. The result for `O=C(Nc1c[nH]c(=O)[nH]c1=O)OCc1ccccc1` reads 46%. Next, `COc1ccc(-c2nc(-c3ccccc3)no2)c(OC)c1`: -60.9% (active); `O=C(NCCCN1CCCC1=O)c1cccc(S(=O)(=O)NCc2ccccc2)c1`: 0.765%. As to `Cc1ccc(C)c(N2CCN(C(c3ccccc3)c3nnc(-c4ccccc4)o3)CC2)c1` (stereo not drawn), the activity change, negative = inhibition is 20.2%. Next, `CC1(C)CN(CCc2ccccc2)C(=O)[C@H]1CC(=O)Nc1ccc(Br)cc1`: 8.25%. Next, `CC(=O)Nc1ccc(S(=O)(=O)N2CCN(c3ccccc3)CC2)cc1`: -20.6%. The result for `COc1ccc(-c2nnc(SCC(=O)Nc3ccccc3C)o2)cc1OC` reads 45.3%. With `CCc1ccc(CNC(=O)C2CCN(c3nnc(C)c4c(C)n(-c5ccc(C)cc5)nc34)CC2)cc1`, the activity change, negative = inhibition was -8.15%. The result for `COc1ccc(CCn2c(O)c(C=NC3CC3)c(=O)[nH]c2=O)cc1OC` reads -4.78%; that for `CCN1CCN(C(c2ccc(C)cc2)c2c(O)cc(C)n(Cc3ccco3)c2=O)CC1` (stereo not drawn), 25%.

As for `O=C(CNC(=O)c1n[nH]c2ccccc12)Nc1cc(Cl)ccc1Cl`, the activity change, negative = inhibition is 12.1%. Take `CCc1nnc(NC(=O)C2CCCN2S(=O)(=O)c2ccccc2)s1` (stereo not drawn): the activity change, negative = inhibition was -60.4% (active). Next, `COc1ccc(SCc2cc(=O)c3ccc(C)c(C)c3[nH]2)cc1`: -8.87%.
